The values that follow come from PubChem BioAssay (NCI).

About 83,000 compounds went through this panel and 20% of them were active in at least one assay; those are over-represented in the sample as a whole.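 Activity criterion: percent growth below 10, measured after cells in 96-well plates were exposed to a single compound concentration for 48 hours.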 Active and inactive are the calls of the source.

In one test the test system is MOLT-4 leukemia. Description: NCI-60 one-dose screen, 48 h (100 = growth as untreated, 0 = no growth, -100 = all killed). Conditions: 10 µM unless noted.
Turning to `Nc1cc2nc3ccccc3sc-2cc1=O`, the growth is 61.4% (inactive).
For `C#Cc1nc(Nc2cc(C)[nH]n2)c2ccccc2n1`, the growth is -19.8% (active).
Still for that read-out and setting: under `CCOC(=O)c1nc(Nc2cc(C)[nH]n2)c2ccccc2n1` stands 102% (inactive).
On the same count and under the same terms, to `O=C(/C=C/c1ccc(Cl)cc1)/C=C/c1cc2ccccc2[nH]c1=O` belongs 15.7% (inactive); to `CCOC(=O)c1ccc2c(c1)nc(/C=C/c1ccc(Cl)cc1)n2-c1cc(C(C)(C)C)[nH]n1`, -2.76% (active); to `CC(=O)OCC(=O)C1CCC=CC1OC(C)=O` (stereo unspecified), 95.9% (inactive).
Take `COc1cc(C2CC(=O)c3c(C)nn(-c4nc5ccccc5[nH]4)c3C2)cc(OC)c1OC` (stereo unspecified): the growth was 102% (inactive).
With `CC1(C)OCC2OC3(C(=O)O)OC(C)(C)OC3C2O1` (stereo unspecified), the growth was 97.9% (inactive).
`COc1ccc(C(=O)c2sc3nc(-c4ccccc4OC)ccc3c2N)cc1OC`: the growth is -45% (active).
Still for that read-out and setting: under `COc1ccc(C(=O)c2sc3nc4c(cc3c2N)CCCC4)cc1OC` stands 6.5% (active).
Turning to `Cc1ccc2c(NCCCN(C)C)c3c(C)nn(C)c3nc2c1`, the growth is 10.7% (inactive).
Regarding `Cc1ccc(NC(=O)c2sc3nc4c(cc3c2N)C(=O)CCC4)cc1C`, the growth is 27.6% (inactive).
On the same count and under the same terms, to `COc1c(C2CC(=O)Nc3c2cnn3Cc2ccco2)cc2c(c1OC)OCO2` (stereo unspecified) belongs 1.51% (active).
The same measure, in the same setting: to `Cc1ccn2c(-c3csc(Nc4cccc(O)c4)n3)c(C)nc2c1` belongs -7.6% (active); to `NC(CC(=O)O)C(=O)OCc1ccccc1` (stereo unspecified), 103% (inactive); to `O=C1Nc2ccc(Br)cc2C12CC(c1ccccc1)=NN2` (stereo unspecified), 36.3% (inactive).
For the compound `Cc1cc(Nc2nc(N3CCNCC3)nc3ccccc23)n[nH]1`, the growth was 101% (inactive).
Take `CCc1ccccc1NC(=O)c1sc2nc3c(cc2c1N)C(=O)CCC3`: the growth was 24.4% (inactive).
On the same count and under the same terms, under `CCOC(=O)N1CCN(c2nc(Nc3cc(C)[nH]n3)c3ccccc3n2)CC1` stands 69.1% (inactive); under `CN1CCCCC1CCN1c2ccccc2Sc2ccc(Cl)cc21` (stereo unspecified), 41% (inactive); under `COc1c(Cl)cc(Cl)cc1Cl`, 91.4% (inactive).
The same measure, in the same setting: to `Cc1cc(Nc2nc(N3CCOCC3)nc3ccccc23)n[nH]1` belongs 58.4% (inactive); to `COc1ccc(C2CC(=O)Nc3c2c(C)nn3-c2nc3ccccc3[nH]2)cc1` (stereo unspecified), -44.6% (active).
Same read-out and setting: under `COc1cc(-c2cc(-c3nc4ccc(Cl)cc4[nH]3)[nH]n2)cc(OC)c1OC` stands 4.79% (active); under `Cc1noc(C)c1-c1cc(O)cc(C(O)c2ccccc2)c1` (stereo unspecified), 58.8% (inactive); under `COc1ccc(-c2nc(Nc3cc(C)[nH]n3)c3ccccc3n2)cc1`, 69.8% (inactive).
Take `Cc1cc(Nc2nc(-c3cccnc3)nc3ccccc23)n[nH]1`: the growth is 89.5% (inactive).
On the same count and under the same terms, under `CC#Cc1nc2ccccc2c(=O)[nH]1` stands 19.3% (inactive); under `O=C(Nc1ccc(F)cc1)Nc1ccc(CCO)cc1`, 102% (inactive); under `CCCCNC(=O)NS(=O)(=O)c1ccc(N2N=C(c3cc(C)ccc3C)CC2c2cc(OC)c(OC)c(OC)c2)cc1` (stereo unspecified), 30.9% (inactive).
For `COc1cc(C2C(C(=O)c3cccs3)=C(O)C(=O)N2CCN2CCOCC2)cc(OC)c1OC` (stereo unspecified), the growth was 129% (inactive).
The same measure, in the same setting: under `NCc1cn2cc(Cl)sc2n1` stands 110% (inactive); under `CCCCCCCCCCCCN1CCCC(C)C1` (stereo unspecified), 63.9% (inactive); under `O=c1c2cccc3c(Nc4ccccn4)ccc(c32)c2nc3ccccc3n12`, 61.8% (inactive).
On the same count and under the same terms, to `Cc1ccc(S(=O)(=O)N(CCc2ccc(Cl)cc2)S(=O)(=O)c2ccc(C)cc2)cc1` belongs 66.5% (inactive).
The same measure, in the same setting: to `O=C(N/N=C/c1ccc(O)cc1O)c1cccnc1` belongs 3.3% (active); to `CNC(=S)N/N=C/CSC/C=N/NC(=S)NC`, 48.7% (inactive); to `COc1ccc(-c2c(C)noc2-c2ccc(O)cc2O)cc1`, 59.1% (inactive).

A further test deals with SR leukemia. The test is described as above. Conditions: 10 µM unless noted.
As to `Nc1cc2nc3ccccc3sc-2cc1=O`, the growth is 2.91% (active).
Same read-out and setting: under `C#Cc1nc(Nc2cc(C)[nH]n2)c2ccccc2n1` stands 3.84% (active).
Consider `CCOC(=O)c1nc(Nc2cc(C)[nH]n2)c2ccccc2n1`, for which the growth is 81.1% (inactive).
On the same count and under the same terms, under `O=C(/C=C/c1ccc(Cl)cc1)/C=C/c1cc2ccccc2[nH]c1=O` stands 1.79% (active); under `CCOC(=O)c1ccc2c(c1)nc(/C=C/c1ccc(Cl)cc1)n2-c1cc(C(C)(C)C)[nH]n1`, 52.2% (inactive); under `CC(=O)OCC(=O)C1CCC=CC1OC(C)=O` (stereo unspecified), 98.9% (inactive).
Still for that read-out and setting: to `COc1cc(C2CC(=O)c3c(C)nn(-c4nc5ccccc5[nH]4)c3C2)cc(OC)c1OC` (stereo unspecified) belongs 87.7% (inactive); to `CC1(C)OCC2OC3(C(=O)O)OC(C)(C)OC3C2O1` (stereo unspecified), 101% (inactive); to `COc1ccc(C(=O)c2sc3nc(-c4ccccc4OC)ccc3c2N)cc1OC`, 21.6% (inactive).
Still for that read-out and setting: to `COc1ccc(C(=O)c2sc3nc4c(cc3c2N)CCCC4)cc1OC` belongs -7.02% (active); to `Cc1ccc2c(NCCCN(C)C)c3c(C)nn(C)c3nc2c1`, 5.55% (active); to `Cc1ccc(NC(=O)c2sc3nc4c(cc3c2N)C(=O)CCC4)cc1C`, 22.9% (inactive).
As to `COc1c(C2CC(=O)Nc3c2cnn3Cc2ccco2)cc2c(c1OC)OCO2` (stereo unspecified), the growth is 2.13% (active).
As for `Cc1ccn2c(-c3csc(Nc4cccc(O)c4)n3)c(C)nc2c1`, the growth is -24.8% (active).
The same measure, in the same setting: under `NC(CC(=O)O)C(=O)OCc1ccccc1` (stereo unspecified) stands 107% (inactive); under `O=C1Nc2ccc(Br)cc2C12CC(c1ccccc1)=NN2` (stereo unspecified), 12.5% (inactive).
Still for that read-out and setting: to `Cc1cc(Nc2nc(N3CCNCC3)nc3ccccc23)n[nH]1` belongs 92.6% (inactive); to `CCc1ccccc1NC(=O)c1sc2nc3c(cc2c1N)C(=O)CCC3`, 9.38% (active); to `CCOC(=O)N1CCN(c2nc(Nc3cc(C)[nH]n3)c3ccccc3n2)CC1`, 17.3% (inactive).
On the same count and under the same terms, under `CN1CCCCC1CCN1c2ccccc2Sc2ccc(Cl)cc21` (stereo unspecified) stands -22.5% (active); under `COc1c(Cl)cc(Cl)cc1Cl`, 101% (inactive); under `Cc1cc(Nc2nc(N3CCOCC3)nc3ccccc23)n[nH]1`, 10.8% (inactive).
With `COc1ccc(C2CC(=O)Nc3c2c(C)nn3-c2nc3ccccc3[nH]2)cc1` (stereo unspecified), the growth was -36% (active).
`COc1cc(-c2cc(-c3nc4ccc(Cl)cc4[nH]3)[nH]n2)cc(OC)c1OC`: the growth is 41.9% (inactive).
The same measure, in the same setting: to `Cc1noc(C)c1-c1cc(O)cc(C(O)c2ccccc2)c1` (stereo unspecified) belongs 27.1% (inactive); to `COc1ccc(-c2nc(Nc3cc(C)[nH]n3)c3ccccc3n2)cc1`, 23.7% (inactive).
Same read-out and setting: to `Cc1cc(Nc2nc(-c3cccnc3)nc3ccccc23)n[nH]1` belongs 15.5% (inactive); to `CC#Cc1nc2ccccc2c(=O)[nH]1`, 39.4% (inactive).
Same read-out and setting: to `O=C(Nc1ccc(F)cc1)Nc1ccc(CCO)cc1` belongs 103% (inactive).
On to `CCCCNC(=O)NS(=O)(=O)c1ccc(N2N=C(c3cc(C)ccc3C)CC2c2cc(OC)c(OC)c(OC)c2)cc1` (stereo unspecified), for which the growth was 12.7% (inactive).
As to `COc1cc(C2C(C(=O)c3cccs3)=C(O)C(=O)N2CCN2CCOCC2)cc(OC)c1OC` (stereo unspecified), the growth was 111% (inactive).
The same measure, in the same setting: under `NCc1cn2cc(Cl)sc2n1` stands 102% (inactive); under `CCCCCCCCCCCCN1CCCC(C)C1` (stereo unspecified), -13.9% (active); under `O=c1c2cccc3c(Nc4ccccn4)ccc(c32)c2nc3ccccc3n12`, 10.2% (inactive).
Same read-out and setting: under `Cc1ccc(S(=O)(=O)N(CCc2ccc(Cl)cc2)S(=O)(=O)c2ccc(C)cc2)cc1` stands 82.5% (inactive).
The same measure, in the same setting: under `O=C(N/N=C/c1ccc(O)cc1O)c1cccnc1` stands -6.2% (active).
Consider `CNC(=S)N/N=C/CSC/C=N/NC(=S)NC`, for which the growth is 6.29% (active).
The same measure, in the same setting: to `COc1ccc(-c2c(C)noc2-c2ccc(O)cc2O)cc1` belongs 31.1% (inactive).
